TrxR1 inh: rat TrxR1 inhibition; AID 588453; 390,000 tested, 1% active; recombinant rTrxR1, NADPH fluorescence consumption, selenite substrate; Potency, µM (titrated, usually from 114 µM), for the others: top-dose activity change, negative = inhibition, most hits filed as inhibitors; also: % is scaled to controls: 0 for no effect and ±100 for the full control effect; nearly all actives have a fitted effect of over 65% in size
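Rat TrxR1 (90 nM in the dispensed reagent) was pre-reduced with 400 uM NADPH for 5 min at room temperature, then incubated with compound for 15 min. After 400 uM selenite was added, NADPH fluorescence (Ex 340/Em 450 nm) was followed for 8 min.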
VDR inhibitor: vitamin D3 receptor (human) inhibition | VDR-SRC2-3 peptide fluorescence polarization, 2 h | Potency, µM, inactives show max response, negative = inhibition, actives largely listed as inhibitors | 400,000 tested, 0.93% active; also: % is scaled to controls: 0 for no effect and ±100 for the full control effect
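Fluorescence polarization assay measuring small-molecule disruption of VDR binding to the coregulator peptide SRC2-3. Compounds were pin-transferred (23 nl) into the reagent mix and incubated 2 h at room temperature before reading.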
Vif-A3G inh: blocks the Vif interaction with human APOBEC3G. Q9HC16. HeLa A3G-eYFP + Vif (tagged APOBEC3G with the HIV-1 protein that degrades it), YFP fluorescence, overnight. Potency, µM (series often up to 46.1 µM), for inactives: at the highest dose activity, negative = active, most hits filed as inhibitors. 410,000 tested, 0.076% active. AID 602310; also: % is scaled to controls: 0 for no effect and ±100 for the full control effect; nearly all actives have a fitted effect of over 60% in size
Target sequence (Q9HC16 whole entry, looked up): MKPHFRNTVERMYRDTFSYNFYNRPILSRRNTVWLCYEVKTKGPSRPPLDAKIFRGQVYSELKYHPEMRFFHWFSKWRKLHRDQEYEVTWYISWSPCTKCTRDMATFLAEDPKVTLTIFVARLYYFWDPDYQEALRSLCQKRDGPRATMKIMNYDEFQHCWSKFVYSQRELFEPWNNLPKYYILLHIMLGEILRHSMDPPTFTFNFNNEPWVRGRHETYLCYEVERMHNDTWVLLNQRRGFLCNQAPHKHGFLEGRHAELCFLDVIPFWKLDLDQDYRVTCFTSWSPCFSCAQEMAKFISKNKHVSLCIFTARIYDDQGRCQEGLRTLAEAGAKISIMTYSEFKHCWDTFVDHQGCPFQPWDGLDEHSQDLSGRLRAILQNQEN
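HeLa cells stably expressing Vif and C-terminally eYFP-tagged A3G, seeded overnight at 37 deg C, then exposed to compound by pintool overnight at 37 deg C. Rise in yellow fluorescence (Ex 488/Em 500-530, Acumen) marks blocked Vif-driven A3G degradation.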
Vif-A3F inh: inhibitors of Vif-A3F interaction; HeLa A3F-eYFP + Vif (tagged APOBEC3F with the HIV-1 protein that degrades it), YFP fluorescence increase; Potency, µM (doses to about 46.1 µM), inactives show top-dose activity, negative = active; 390,000 tested, 0.2% active; AID 602313; also: % of control where 0% means no effect; nearly all actives have a fitted effect of over 65% in size
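Fluorescence increase (Ex 488/Em 500-530) after overnight compound treatment at 37 deg C flags inhibition of Vif-driven A3F-eYFP loss in stable HeLa A3F-eYFP/Vif cells seeded overnight beforehand.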
TrxR1 substrate: rat thioredoxin reductase 1 substrate activity; Potency, µM (doses to about 114 µM), without a hit: at the top dose activity change, negative = substrate turnover; O89049; purified TrxR1 substrate turnover, NADPH consumption readout; 390,000 tested, 0.01% active; AID 588456; also: % is scaled to controls: 0 for no effect and ±100 for the full control effect; nearly all actives have a fitted effect of over 50% in size
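Rat TrxR1, dispensed at 90 nM, was prereduced with 400 uM NADPH (final) for 5 min at ~22 deg C, then incubated with compound 15 min before 400 uM selenite. A first-read NADPH fluorescence drop versus no-compound background flagged substrates.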
An asterisk follows results filed as active; ? = inconclusive; nt = not tested or not shown; ! = not active in a repeat; [ ] = another dose, or the depositor's remark. Only some compounds are listed: those with a hit (about 1.8% of all), similar ones and a draw of the others. Calls follow the shape of the dose curve; as a rule, active = well fitted curve in the direction sought with a large enough effect; inconclusive = small, poorly fitted or top-dose-only effect, or another doubt; inactive = no such curve, though single readings can be large; an effect the other way counts as inactive or inconclusive. Potency is read from the fitted curve at half-maximal effect.

SMILES	TrxR1 inh	VDR inhibitor	Vif-A3G inh	Vif-A3F inh	TrxR1 substrate
O=C(Nc1ccc(Cl)cc1Cl)[C@@H]1CC=C[C@@H]2CCN(Cc3ccccc3)C(=O)[C@@H]21	15%	nt	4%	nt	4%
Clc1ccc(-c2noc3ncnc(NCCc4ccccc4)c23)cc1	18%	11%	0%	2%	2%
CCOC(=O)c1cnc(Cc2ccccc2)[nH]c1=O	18%	9%	1%	1%	-2%
O=[N+]([O-])c1ccc(C[n+]2cccc3ccc4cccnc4c32)cc1	13%[57.1 µM]	79µM*	-3%	3%	11%[57.1 µM]
COc1ccc(NC(=O)Cn2cnc3c(nc4n3CCCCC4)c2=O)c(OC)c1	11%	5%	1%	-5%	-4%
CCCC(O)(CCN1CCCCC1)c1ccc(OCC)cc1 (centres undefined)	50µM*	-25%	2%	9%	-3%
O=C1ON=C(c2ccc(Cl)cc2)/C1=C/c1ccc(O)cc1	3.2µM*	?	-9%	?	2%[57.1 µM]
COc1cc(C)c2ccccc2n1	7%	nt	-3%	nt	5%
C=C1C(=O)[C@]23C[C@H]1CCC2[C@@]1(C)C(C[C@@H]3O)[C@](C)(C(=O)OC)CC[C@@H]1OC(C)=O (some centres undefined)	nt	nt	-17%	nt	nt
Cc1noc(C)c1-c1cc(N(C)Cc2ccco2)ncn1	nt	32µM*	nt	nt	nt
CC1(C)CC(=O)C2=C(C1)OC1=C(C(=O)CC(C)(C)C1)C2c1ccc(O)c([N+](=O)[O-])c1	18%	5%	0%	2%	5%
CC(C)CN1C(=O)/C(=C/c2cccs2)NC1=S	14µM*	11%	-2%	-6%	-3%
Cc1cc(C(=O)Nc2c(F)cc(F)cc2Br)cs1	25%	0%	0%	1%	3%
CCN1CCOC(=O)C1CC(=O)Nc1ccc(C(C)=O)cc1 (centres undefined)	?	-9%	-2%	0%	3%
N#Cc1nc(-c2ccccc2)cc(-c2ccccc2)n1	8%	nt	nt	nt	6%
CCOC(=O)N1CCc2c(sc3c2C(=O)NC(c2ccc(N(C)C)cc2)N3)C1 (centres undefined)	-2%	-1%	?	11µM*	2%
CCOC(=O)c1cnc2ccccc2c1Nc1cccc(OC)c1	15%[57.1 µM]	-4%	1%	-8%	-3%[57.1 µM]
CCCC1OC2C[C@@H]3[C@H]4CCC5=CC(=O)C=C[C@]5(C)[C@H]4C(O)C[C@]3(C)[C@]2(C(=O)CO)O1 (some centres undefined)	17%	6%	-2%	nt	4%
CCN1CCN(c2nc(C)nc3c2sc(=S)n3C)CC1	5%[57.1 µM]	25µM*	-3%	-7%	8%[57.1 µM]
NC(=O)c1cc(N2C(=O)C=CC2=O)ccc1Cl	1µM*	20µM*	-10%	0%	7%
Cc1cc(Br)ccc1NC(=O)COC(=O)c1ccccc1OCC(N)=O	11%	nt	3%	nt	5%
Cc1ccc2[nH]c(=O)c(CN(CCCO)Cc3nnnn3Cc3ccco3)cc2c1	28µM*	-6%	1%	nt	0%
Cc1ccc2[nH]c(=O)c(CN(Cc3ccco3)Cc3nnnn3Cc3ccccc3)cc2c1	-27%	?	2%	nt	-13%
COc1ccc(C2=NO[C@@H]3C(=O)N(c4cccc(C)c4C)C(=O)[C@H]23)cc1OC	2%	-5%	-1%	-2%	3%
CC1=NN(c2nc(-c3ccc(C)cc3)cs2)C(=O)C1N=Nc1ccccc1O (centres undefined)	19%[57.1 µM]	14%	-1%	?	4%[57.1 µM]
SMILES	TrxR1 inh	VDR inhibitor	Vif-A3G inh	Vif-A3F inh	TrxR1 substrate
CC(=O)N1CCc2cc(S(=O)(=O)CCC(=O)NCc3ccc(C)o3)ccc21	50µM*	-7%	-2%	0%	8%
CC(C)n1c(=O)[nH][nH]c1=S	-3%[57.1 µM]	50µM*	-3%	5%	3%[57.1 µM]
CC(C)OC(=O)CC(=O)c1sc2nc3c(cc2c1N)CN(C)CC3	20µM*	-18%	-1%	-13%	-1%[57.1 µM]
O=C1Cc2ccccc2C(=O)N1Nc1ccccc1	50µM*	-22%	2%	2%	-7%
Cc1cc(C(=O)CCl)c(C)n1-c1c(C)n(C)n(-c2ccccc2)c1=O	8.9µM*	9%	?	5%	-1%[57.1 µM]
CCOC(=O)c1c(NC(=O)c2cc(-c3cccc(OC)c3)on2)sc2c1CCCC2	8%	79µM*	3%	0%	4%
Cc1ccc(S(=O)(=O)NC(=S)NC2CCCCC2)cc1	3.5µM*	-8%	2%	-6%	8%
O=C(CCN1Cc2ccccc2C1)c1ccc2c(c1)OCCO2	0.32µM*	-89%	-13%	0%	-4%
COc1cccc(C(=O)Nc2nc(-c3nnn(-c4ccccc4C(F)(F)F)c3C)ns2)c1	5%[57.1 µM]	1%	-1%	2%	-2%[57.1 µM]
CN(C)CCNc1nccc(N2CCN(C)CC2)n1	12%	nt	2%	nt	0%
Oc1cc(O)c(/C=C/c2ccnc3ccccc23)c(O)c1	-6%	nt	0%	nt	4%
Cc1ccc(N2C3=C(C(=O)CC(C)(C)C3)C(c3cn(C)nc3C)C3=C2CC(C)(C)CC3=O)cc1	?	20µM*	-17%	?	14%
Cc1sc(NC(=O)c2ccco2)c(C(c2cccnc2)N2CCCC2)c1C (centres undefined)	7.9µM*	29%	-2%	-5%	-2%
CCOC(=O)C1=C(C)Nc2nc(SCC)nn2C1c1ccc(OC)cc1 (centres undefined)	9%[57.1 µM]	-17%	-2%	-6%	9%[57.1 µM]
CC1=C(C(=O)NCc2cccc(Cl)c2)C2(CCCCCC2)OC1=O	-4%	2%	2%	0%	-3%
O=c1c2ccccc2sn1-c1cc(S(=O)(=O)N2CCOCC2)ccc1N1CCOCC1	73%	18µM*!	?	7%	-10%
C=C1CCC[C@]2(C)C[C@H]3OC(=O)[C@H](CNCCc4ccccc4OC)C3CC12 (some centres undefined)	nt	-15%	nt	nt	nt
CC(C)CN(C)c1ccc(/C=C2\C=Cc3ccccc32)cc1	45µM*	nt	-11%	nt	-3%
O=C(c1ccccc1)c1cc(Cl)ccc1N1C(=O)C=CC1=O	0.79µM*	25µM*	?	-9%	7%
CC1=C(/C=C/C(C)=C/C=C/C(C)=C/C(=O)Nc2ccc(O)cc2)C(C)(C)CCC1	?	-7%	-2%	7%	?
CC(=O)c1ccc(S(=O)(=O)Nc2ccc(-c3cn4c(C)csc4n3)cc2)cc1	11%[57.1 µM]	25µM*	-3%	-3%	2%[57.1 µM]
Cc1ccccc1C(=O)Nc1cccc(-c2nnc(SCC(=O)NCc3ccco3)n2C)c1	0%	nt	-1%	nt	1%
O=C(CC(NC(=O)c1ccccc1)c1ccccc1)OCc1nc(-c2cccc(Cl)c2)no1 (centres undefined)	14%	nt	2%	nt	5%[0.0914 µM]
Cc1ccc(NC(=O)/C(C#N)=C/c2ccc(C)s2)c(C)c1	6%	2%	11µM*	?	-3%
Cc1ccc(N/N=C(\Cc2nc3ccccc3[nH]2)c2ccccc2)cc1	79µM*	?	-39%	?	-3%
O=C(O)c1ccc(Nc2cc(Cl)c3nonc3c2[N+](=O)[O-])cc1	0.63µM*	20µM*	2%	2%	-12%
